# From the supplement of paper PMC11219838
# System: Caenorhabditis elegans dauer (daf-2(e1370))
# Test: proportion of mobile C. elegans dauer larvae relative to DMSO control (fraction of DMSO control); higher = more viable, less nematicidal, active = 0.63 or less; extreme values may be limits of the assay
# Details: 60 µM; 5 days; temperature: 20 °C
# Summary of the method: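 Compound was added by pinning to 60 µM final, giving 0.6% v/v DMSO, in 96-well plates containing about 20 C. elegans dauers per well in liquid NGM. These dauers came from synchronized larvae held on MYOB plates with E. coli OP50 for 48 h at 25 °C. Plates were sealed and shaken at 200 rpm at 20 °C for 5 days. Under a dissection microscope, the proportion of mobile worms was scored relative to DMSO wells, and two biological replicates were averaged.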
row,SMILES,proportion of mobile C. elegans dauer larvae
1,Cc1ccc(CSc2nnc(-c3ccncc3)o2)cc1,1 (inactive)
2,O=C(CSc1nnc(-c2ccc(Br)cc2)o1)Nc1nccs1,1 (inactive)
3,COc1cccc(-c2noc(CSc3ccccc3)n2)c1,1 (inactive)
4,COc1ccc(-c2noc(CSc3ccc(C)cc3)n2)cc1,1 (inactive)
5,Fc1cccc(-c2nc(-c3cccnc3)no2)c1,1 (inactive)
6,CCOc1ccc(-c2noc(-c3ccncc3)n2)cc1OC,1 (inactive)
7,Clc1ccc(SCc2nc(-c3ccccc3)no2)cc1,0.59 (active)
8,Cc1ccc(-c2nc(-c3ccccc3Cl)no2)cc1,1 (inactive)
9,COc1cccc(NC(=O)c2ccccc2-c2nc(-c3ccccc3Cl)no2)c1,1 (inactive)
10,Cc1cccc(OCc2nc(-c3ccc(-n4cccc4)cc3)no2)c1,1 (inactive)
11,CCCC(=O)Nc1ccccc1-c1nc(-c2ccncc2)no1,1 (inactive)
12,Ic1ccc(CSc2nnc(-c3ccco3)o2)cc1,1 (inactive)
13,CCn1cc(C(=O)CSc2nnc(-c3ccccc3)o2)c2ccccc21,1 (inactive)
14,Ic1ccc(-c2nc(-c3cccnc3)no2)cc1,1 (inactive)
15,COc1ccc(Cl)cc1-c1nnc(SCC(=O)Nc2nccs2)o1,1 (inactive)
16,Cc1ccc(CSc2nnc(-c3cccc(Br)c3)o2)c(C)c1,1 (inactive)
17,Cc1ccc(-c2nc(-c3cccnc3)no2)cc1Cl,1 (inactive)
18,CC(Sc1nnc(-c2ccco2)o1)C(=O)NC(c1ccccc1)c1ccccc1 (stereo unspecified),1 (inactive)
19,CCOc1ccccc1-c1nc(-c2ccc(NC(=O)Cc3ccccc3OC)cc2)no1,1 (inactive)

row,SMILES,proportion of mobile C. elegans dauer larvae
1,CCCCc1nc(-c2ccc(-c3ccc(C)cc3)nc2OC)no1,1 (inactive)
2,CC(C)(C)c1ccc(-c2nnc(SCc3cccc(C#N)c3)o2)cc1,1 (inactive)
3,COc1ccc(-c2nnc(SCC(=O)c3ccccc3)o2)cc1,1 (inactive)
4,COc1cccc(-c2noc(COc3ccccc3Cl)n2)c1,1 (inactive)
5,CC(C)(C)NC(=O)c1ccccc1-c1nc(-c2ccccc2)no1,1 (inactive)
6,Cc1cc(OCc2nc(-c3ccc(NC(=O)c4ccc5c(c4)OCO5)cc3)no2)ccc1Cl,1 (inactive)
7,CCOc1nc(-c2ccc(C)cc2)ccc1-c1noc(-c2cccnc2)n1,1 (inactive)
8,COc1ccc(Cl)cc1-c1noc(-c2ccc(Cl)cc2)n1,1 (inactive)
9,Cc1ccc(-c2nnc(SCc3ccccc3)o2)cc1,0.371 (active)
10,CN(C(=O)CSc1nnc(-c2ccccc2)o1)c1ccccc1,1 (inactive)
11,CC(Oc1ccccc1)c1nc(-c2ccccn2)no1 (stereo unspecified),1 (inactive)
12,O=C(CSc1nnc(-c2ccc(Cl)cc2)o1)Nc1ccccc1C(F)(F)F,1 (inactive)
13,CCOc1nc(-c2ccccc2)ccc1-c1noc(-c2ccccc2F)n1,1 (inactive)
14,Cc1ccc(-c2nnc(SCC(=O)NCCc3ccccc3)o2)cc1,1 (inactive)
15,Cc1cccc(-c2noc(-c3ccc(F)cc3)n2)c1,1 (inactive)
16,CNC(=O)c1ccccc1-c1nc(-c2ccc(Cl)cc2)no1,1 (inactive)
17,Cc1cc(OCc2nc(-c3ccccc3)no2)ccc1Cl,1 (inactive)
18,Clc1ccc(-c2noc(COc3ccccc3Cl)n2)cc1,1 (inactive)
19,Cc1cc(OCc2nc(-c3ccncc3)no2)ccc1Br,1 (inactive)

# System: Ditylenchus dipsaci
# Test: proportion of mobile D. dipsaci (mixed stage) relative to DMSO control (fraction of DMSO control); higher = more viable, less nematicidal, active = 0.86 or less; extreme values may be limits of the assay
# Details: 60 µM; 5 days; temperature: 20 °C
# Summary of the method: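 The worms, D. dipsaci raised on pea plants in Gamborg B-5 agar, were recovered through a filter funnel into water. Each well of a 96-well plate then held about 20 of them in distilled water plus pinned compound at 60 µM final (0.6% v/v DMSO), and the sealed plates were shaken at 200 rpm at 20 °C for 5 days. Following addition of 2 µL 1 M NaOH, mobile worms were counted by microscopy, and mobility was expressed against DMSO controls as the average of two biological replicates.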
row,SMILES,proportion of mobile D. dipsaci
1,Cc1ccc(CSc2nnc(-c3ccncc3)o2)cc1,0.75 (active)
2,O=C(CSc1nnc(-c2ccc(Br)cc2)o1)Nc1nccs1,1 (inactive)
3,COc1cccc(-c2noc(CSc3ccccc3)n2)c1,1 (inactive)
4,COc1ccc(-c2noc(CSc3ccc(C)cc3)n2)cc1,1 (inactive)
5,Fc1cccc(-c2nc(-c3cccnc3)no2)c1,1 (inactive)
6,CCOc1ccc(-c2noc(-c3ccncc3)n2)cc1OC,1 (inactive)
7,Clc1ccc(SCc2nc(-c3ccccc3)no2)cc1,1 (inactive)
8,Cc1ccc(-c2nc(-c3ccccc3Cl)no2)cc1,1 (inactive)
9,COc1cccc(NC(=O)c2ccccc2-c2nc(-c3ccccc3Cl)no2)c1,1 (inactive)
10,Cc1cccc(OCc2nc(-c3ccc(-n4cccc4)cc3)no2)c1,1 (inactive)
11,CCCC(=O)Nc1ccccc1-c1nc(-c2ccncc2)no1,1 (inactive)
12,Ic1ccc(CSc2nnc(-c3ccco3)o2)cc1,1 (inactive)
13,CCn1cc(C(=O)CSc2nnc(-c3ccccc3)o2)c2ccccc21,1 (inactive)
14,Ic1ccc(-c2nc(-c3cccnc3)no2)cc1,1 (inactive)
15,COc1ccc(Cl)cc1-c1nnc(SCC(=O)Nc2nccs2)o1,1 (inactive)
16,Cc1ccc(CSc2nnc(-c3cccc(Br)c3)o2)c(C)c1,1 (inactive)
17,Cc1ccc(-c2nc(-c3cccnc3)no2)cc1Cl,1 (inactive)
18,CC(Sc1nnc(-c2ccco2)o1)C(=O)NC(c1ccccc1)c1ccccc1 (stereo unspecified),1 (inactive)
19,CCOc1ccccc1-c1nc(-c2ccc(NC(=O)Cc3ccccc3OC)cc2)no1,1 (inactive)

row,SMILES,proportion of mobile D. dipsaci
1,CCCCc1nc(-c2ccc(-c3ccc(C)cc3)nc2OC)no1,1 (inactive)
2,CC(C)(C)c1ccc(-c2nnc(SCc3cccc(C#N)c3)o2)cc1,1 (inactive)
3,COc1ccc(-c2nnc(SCC(=O)c3ccccc3)o2)cc1,1 (inactive)
4,COc1cccc(-c2noc(COc3ccccc3Cl)n2)c1,1 (inactive)
5,CC(C)(C)NC(=O)c1ccccc1-c1nc(-c2ccccc2)no1,1 (inactive)
6,Cc1cc(OCc2nc(-c3ccc(NC(=O)c4ccc5c(c4)OCO5)cc3)no2)ccc1Cl,1 (inactive)
7,CCOc1nc(-c2ccc(C)cc2)ccc1-c1noc(-c2cccnc2)n1,1 (inactive)
8,COc1ccc(Cl)cc1-c1noc(-c2ccc(Cl)cc2)n1,1 (inactive)
9,Cc1ccc(-c2nnc(SCc3ccccc3)o2)cc1,0.889 (inactive)
10,CN(C(=O)CSc1nnc(-c2ccccc2)o1)c1ccccc1,1 (inactive)
11,CC(Oc1ccccc1)c1nc(-c2ccccn2)no1 (stereo unspecified),1 (inactive)
12,O=C(CSc1nnc(-c2ccc(Cl)cc2)o1)Nc1ccccc1C(F)(F)F,1 (inactive)
13,CCOc1nc(-c2ccccc2)ccc1-c1noc(-c2ccccc2F)n1,1 (inactive)
14,Cc1ccc(-c2nnc(SCC(=O)NCCc3ccccc3)o2)cc1,1 (inactive)
15,Cc1cccc(-c2noc(-c3ccc(F)cc3)n2)c1,1 (inactive)
16,CNC(=O)c1ccccc1-c1nc(-c2ccc(Cl)cc2)no1,1 (inactive)
17,Cc1cc(OCc2nc(-c3ccccc3)no2)ccc1Cl,1 (inactive)
18,Clc1ccc(-c2noc(COc3ccccc3Cl)n2)cc1,1 (inactive)
19,Cc1cc(OCc2nc(-c3ccncc3)no2)ccc1Br,1 (inactive)
